Measured values from PubChem BioAssay (Tox21).
Inconclusive results are not listed. A number with no mark means an inactive call. Active and inactive are the calls of the source. Calls follow the shape of the dose curve; as a rule, active = well fitted cell-killing curve with a large enough effect in the repeat runs; inconclusive = weak or mixed curves, or effect the other way; inactive = flat fitted curve, though single readings scatter.

test: qHTS assay to identify small molecule agonists of the estrogen receptor beta (ER-beta) signaling pathway - cell viability counter screen (AID 1259380); conditions: ER-beta-bla HEK293T viability, CellTiter-Glo luminescence, 16 h; series mostly up to 92.4 µM; activity change, negative = cytotoxicity: at the top concentration; also: nearly all actives have a fitted effect of over 30% in size
Source text: National Center for Advancing Translational Sciences [NCATS]
NIH Chemical Genomics Center [NCGC]
U.S. Environmental Protection Agency [EPA]
National Institutes of Environmental Health Sciences [NIEHS]
National Toxicology Program [NTP]
U.S. Food and Drug Administration [FDA]
Estrogen receptor (ER), a nuclear hormone receptor, plays an important role in development, metabolic homeostasis and reproduction. Two subtypes of ER, ER-alpha and ER-beta, have similar expression patterns with some uniqueness in both types. Endocrine disrupting chemicals (EDCs) and their interactions with steroid hormone receptors like ER causes disruption of normal endocrine function. To identify the compounds that activate ER signaling, an ER beta-UAS-bla GripTite cell line (Life Technologies, Madison, WI, USA) containing a beta-lactamase reporter gene under the control of an UAS response element was used to screen Tox21 10K compound library. The cytotoxicity of the Tox21 compound library against the ER-beta-bla cell line was tested in parallel by measuring the cell viability using CellTiter-Glo assay in the same wells.
Tox21 Assay Protocol Summary:
ER-beta-UAS-bla HEK293T cells were dispensed at 2,000 cells/5 uL of assay medium containing 2% charcoal stripped FBS per well into black wall/clear-bottom 1536-well plates using a Multidrop Combi (ThermoFisher Scientific, Waltham, MA) dispenser. After the assay plates were incubated at a 37C and 5% CO2 for 6 hr, 23 nL of compounds dissolved in DMSO, positive controls or DMSO only was transferred to the assay plate by a Pintool station (Kalypsys, San Diego, CA). The plates were incubated at 37C and 5% CO2 for 16 hr. Then 1 uL of LiveBLAzerTM B/G FRET substrate was added using a BioRAPTR FRD (Flying Reagent Dispenser, Aurora Discovery, San Diego, CA) and then the plates were incubated at room temperature for 2 hours, and fluorescence intensity was measured by an Envision plate reader (PerkinElmer, Shelton, CT). For cell viability readout that measures cytotoxicity, 4 uL/well of CellTiter-Glo reagent was added into the assay plates using a FRD. After 30 min incubation at room temperature, the luminescence intensity in the plates was measured using a ViewLux (PerkinElmer) plate reader.
% is scaled to controls: 0 for no effect and ±100 for the full control effect.

SMILES	activity change, negative = cytotoxicity	Potency
O=C(O)COc1nn(Cc2ccccc2)c2ccccc12	6.19% [at 42.5 µM]	
O=C(O)CN(CCOCCOCCN(CC(=O)O)CC(=O)O)CC(=O)O	9.83% [at 0.349 µM]	
CCCCNC(=O)NCCCC	1.43%	
CN(C)CCCSc1ccccc1NC(=O)/C=C/c1ccccc1	2.9% [at 42.5 µM]	
COC(=O)CCSCCC(=O)OC	-0.455%	
N#Cc1ccc(C2CCCc3cncn32)cc1 (stereo not given)	-7.84% [at 42.5 µM]	
CN1N=C(C(N)=O)CCC1=O	0.36% [at 42.5 µM]	
O=C1CCCC(=O)C1	2.56%	
NCCc1cnc[nH]1	2.86% [at 42.5 µM]	
CC(=O)N(CC(O)CO)c1c(I)c(C(=O)NCCO)c(I)c(C(=O)NCC(O)CO)c1I (stereo not given)	7.39% [at 42.5 µM]	
CCc1cccc2c(CCO)c[nH]c12	0.749% [at 42.5 µM]	
CCCCOCCOCCOCc1cc2c(cc1CCC)OCO2	1.45% [at 42.5 µM]	
Cc1ccc(=O)n(-c2ccccc2)c1	6.38% [at 42.5 µM]	
Cc1ccc(C#N)cc1	-1.82%	
CCN(CC)CCNC(=O)c1cc(S(C)(=O)=O)ccc1OC	5.87% [at 42.5 µM]	
COc1ccc2c(c1)CCCC2=O	-0.324% [at 42.5 µM]	
CC(C)CNCC(C)C	0.412%	
CCn1nc(C(=O)O)c(=O)c2cc3c(cc21)OCO3	4.89% [at 42.5 µM]	
CCOC(=O)c1ccc(C)cc1	1.46%	
OCCOc1ccc(OCCO)cc1	5.24%	

SMILES	activity change, negative = cytotoxicity	Potency
C=C(C)CS(=O)(=O)O	0.866%	
CC(=O)OCC(=O)[C@@]1(O)CC[C@H]2[C@@H]3CCC4=CC(=O)CC[C@]4(C)[C@H]3C(=O)C[C@@]21C	7.02% [at 42.5 µM]	
CCCc1cc(C(N)=S)ccn1	0.865% [at 42.5 µM]	
CC(NC(CCc1ccccc1)C(=O)O)C(=O)N1C(=O)N(C)CC1C(=O)O (stereo not given)	1.27% [at 42.5 µM]	
CC(C)NC(=O)NC(C)C	2.45%	
C=CCOCC(CC)(CO)COCC=C	-1.14%	
CCCCC/C=C\CCC=O	-1.37%	
C[N+](C)(C)CC(O)CC(=O)[O-] (stereo not given)	1.34% [at 42.5 µM]	
Cc1cnc(NS(=O)(=O)c2ccc(N)cc2)nc1	-1.51% [at 42.5 µM]	
O=C1OC(=O)C2CCCCC12 (stereo not given)	4.07%	
C[C@@H]1CCN(C(=O)[C@H](CCCN=C(N)N)NS(=O)(=O)c2cccc3c2NC[C@H](C)C3)[C@@H](C(=O)O)C1	9.43% [at 42.5 µM]	
FC1(F)C(F)(F)C(F)(F)C2(F)C(F)(F)C(F)(F)C(F)(F)C(F)(F)C2(F)C1(F)F (stereo not given)	11.6% [at 42.5 µM]	
CN1CCCC1	7.02%	
c1cnc(N2CCN(Cc3ccc4c(c3)OCO4)CC2)nc1	-9.49% [at 42.5 µM]	
Cc1c(NC(C)C)c(=O)n(-c2ccccc2)n1C	3.59% [at 42.5 µM]	
Nc1nc2c(ncn2COC(CO)CO)c(=O)[nH]1	12.3% [at 42.5 µM]	
CCN1CCC[C@H]1CNC(=O)c1cc(S(N)(=O)=O)ccc1OC	7.43% [at 42.5 µM]	
OC[C@]1(O)OC[C@@H](O)[C@H](O)[C@@H]1O		inactive
CN1CCN(c2cc3c(cc2F)c(=O)c(C(=O)O)cn3-c2ccc(F)cc2)CC1	-1.4% [at 42.5 µM]	
CCC(C)C1CCCCC1=O (stereo not given)	12.3%	
